# Measured values from PubChem BioAssay (NCI).
# Compounds without any hit were thinned out: in the full panel of roughly 83,000, 20% have a hit.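 Cells were grown in 96-well plates and exposed to the test compound at a single concentration for 48 hours; results are reported as percent growth, with values below 10 considered active.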 A number with no mark means an inactive call. The source made the active and inactive calls.
# Tested on: RPMI-8226 leukemia
# Test: NCI-60 one-dose screen, 48 h (100 = growth as untreated, 0 = no growth, -100 = all killed)
# Settings: 10 µM
# Method: Growth inhibition of the RPMI-8226 human tumor cell line is measured as a screen for anti-cancer activity. Cells are grown in 96 well plates and exposed to the test compound for 48 hours. Compounds are tested at a single concentration, which is 10^-5 M for most compounds. The reported endpoint is percent growth (GI% or GIPRCNT), where numbers from 0 - 100% represent growth inhibition, and numbers from -100% - 0 represent cell death. For example, a value of 40 represents 60% growth inhibition. A value of 0 means no net growth occurred over the course of the experiment. A value of -40 indicates 40% of cells at the beginning of the experiment died by the end of the experiment. A value of -100 means all cells are dead at the end of the experiment.
# NCI-60 Human Tumor Cell Lines Screen was performed using the standard one-dose NCI protocol, which is described in more detail at https://dtp.cancer.gov/discovery_development/nci-60/default.htm.
# Compounds with GIPRCNT values below 10 were considered active. Activity score was based on GIPRCNT using the following formula: […]
# Score is 0 for GIPRCNT values of 100 or above, 50 for GIPRCNT values of 0, and 100 for GIPRCNT values of -100.
row,SMILES,growth
1,CC(=O)N(CC(O)CO)c1c(I)c(C(=O)NCCO)c(I)c(C(=O)NCC(O)CO)c1I (stereo not given),102%
2,Cc1ccc2c(N/N=C\c3ccco3)cc(C)nc2n1,64.7%
3,O=c1oc2ccccc2cc1-c1csc(N=Nc2c(O)[nH]c3ccc(Br)cc23)n1,109%
4,O=C(c1cnn2c1NC(c1ccc(F)cc1)C2)N1CCCCC1 (stereo not given),103%
5,COc1ccc(NS(=O)(=O)c2ccc(-c3cnc(C4CC4)o3)cc2)cc1,74.9%
6,Nc1nc(N)c(C=Nc2ccc(Br)cc2)c(Nc2ccc(Br)cc2)n1,113%
7,Cc1cc(NS(=O)(=O)c2ccc(NC(=O)COc3ccc(-c4cc5ccccc5[nH]4)cc3)cc2)no1,24.9%
8,O=C(Nc1ccccc1O)c1ccc(NS(=O)(=O)c2cccc3cccnc23)cc1,15.3%
9,O=C(NC1CC1)c1cc2n(n1)CC(c1ccccc1)N2 (stereo not given),112%
10,CCCCCCCCCCCCSC1=CC(=O)C=CC1=O,-8.18% (active)
11,O=C(O)CCN1CCN(c2cccc(Cl)c2)CC1,112%
12,O=C(NCc1ccco1)C1CCN(S(=O)(=O)c2ccc(Cl)cc2)CC1,-24.6% (active)
13,O=[N+]([O-])c1cc2c(cc1Br)-c1ccccc1C2,80.7%
14,Clc1nc(-c2ccccn2)nc2sc3c(c12)CCCCCC3,95.5%
15,O=C(c1ccccc1)C(Br)C(Br)c1cccc([N+](=O)[O-])c1 (stereo not given),-19.4% (active)
16,Oc1ccc(Cl)cc1CNc1nc2ccccc2[nH]1,-21.2% (active)
17,O=c1nc(NO)[nH]c(=O)n1Cc1ccccc1,104%
18,Oc1ccccc1/C=N/Nc1nc2ccccc2s1,35.8%
19,COc1cccc(-c2ccc3c(c2)C2CCN(Cc4ccccc4)C3C2)c1 (stereo not given),59.4%
20,N#CCCN1CCN(CCC#N)C1=S,111%

row,SMILES,growth
1,Clc1ccc(C2=Nc3cccc4cccc(c34)N2)cc1Cl,56.8%
2,COc1cccc(Nc2nc(NCCO)c3ccccc3n2)c1,13.7%
3,COc1ccccc1/C=C/C(=O)/C=C/c1ccccc1O,-53.7% (active)
4,COC(=O)c1cc(-c2ccc(C)cc2)n(C(=O)CSc2nc3sc(C(N)=O)c(C)c3c(=O)n2Cc2ccccc2)n1,94.4%
5,COc1cc(C2CC(=O)Nc3c2ccc2ccccc32)cc(Br)c1OC (stereo not given),-13.1% (active)
6,O=[N+]([O-])c1ccc2nc(N/N=C/c3ccc(O)cc3)sc2c1,28.3%
7,C[C@@H](Oc1cc(-c2cnn(C3CC4(CNC4)C3)c2)cnc1N)c1c(Cl)ccc(F)c1Cl,27.7%
8,COc1ccc(/C=C2\Oc3cc(C)c(Cl)cc3C2=O)cc1OC,89.9%
9,COC(=O)c1c2c(c(C)[n+]([O-])c1C)C(=O)C=C(NCc1ccc(F)cc1)C2=O,-20.9% (active)
10,C[C@H]1C(=O)C23CCC1C[C@@]21O[C@@H]2C(C)(C)C=CC(=O)C23COC1=O,93.5%
11,COc1cc2oc(-c3ccc(O)cc3)cc(=O)c2c(O)c1I,87.1%
12,COc1ncnc2c1ncn2C/C(Br)=C(\Br)CCl,-25.4% (active)
13,O=S(=O)(OCCO)c1ccccc1,103%
14,O=C1C(N2CCOCC2)=Cc2cccc3cccc1c23,105%
15,COc1nc2c(cc1S(=O)(=O)c1ccccc1)CCc1c-2cnn1-c1ccccc1,62.6%
16,Cn1c2ccccc2c2nn(Cc3ccccc3)c(=O)nc21,101%
17,O=C1/C(=C/c2ccc(Cl)cc2)N=C(c2ccccc2)N1CCc1cccs1,76.1%
18,CCC(=O)Nc1nnc(Cc2ccc(OC)c(OC)c2)s1,15.6%
19,CC(=O)Nc1ccc(S(=O)(=O)N/N=C\c2ccc(Cl)c(Cl)c2)cc1,92.5%
20,Cc1cc(O)cc2c1[C@H]1CC[C@]3(C)[C@@H](O)CC[C@H]3[C@@H]1C=C2,80.8%
